Results as given in PubChem BioAssay AID1159580 (chemical genetic matrix, 2015).
“And” between values parts separate entries of the source, which are not always exact repeats. Identical values can stand only once. Hit rate of the full screen: of about 5,500 compounds, about 2,000 (36%) were called active. Roughly 18% stayed inconclusive and do not appear here. Cut-off read from the data, not from the text of the source: active = normalized growth mostly below about 0.91 (no sharp cut-off); inconclusive = no clear call, values can overlap the other calls; inactive = mostly above about 0.92. The list shows a part of the results.

Assay: chemical genetic growth profiling, strain panel (AID 1159580);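 note: tested at 20 µM; growth read once vehicle control cultures reached saturation at 30 °C; 1 = growth at the plate median or of vehicle wells; lower values mean less growth of the strain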
Details: growth OD

Measured: normalized growth

CC(=O)OCC(COC(C)=O)OC(C)=O
inactive: S. cerevisiae deletion strains, locus YAL013W, strain DEP1, active compounds read low 1.01 | S. cerevisiae deletion strains, locus YBR021W, strain FUR4, active compounds read low 1.02 | S. cerevisiae deletion strains, locus YBR229C, strain ROT2, active compounds read low 1 | S. cerevisiae deletion strains, locus YCL029C, strain bik1, active compounds read low 1.03 | S. cerevisiae deletion strains, locus YDL035C, strain GPR1, active compounds read low 1.02 | S. cerevisiae deletion strains, locus YDL074C, strain BRE1, active compounds read low 1.02 | S. cerevisiae deletion strains, locus YDL101C, strain DUN1, active compounds read low 1.02 | S. cerevisiae deletion strains, locus YDL134C, strain PPH21, active compounds read low 1.01 | S. cerevisiae deletion strains, locus YDL185W, strain tfp1, active compounds read low 1.01 | S. cerevisiae deletion strains, locus YDL192W, strain arf1, active compounds read low 1.02 | S. cerevisiae deletion strains, locus YDR101C, strain arx1, active compounds read low 1 | S. cerevisiae deletion strains, locus YDR150W, strain NUM1, active compounds read low 1.01 | S. cerevisiae deletion strains, locus YDR162C, strain NBP2, active compounds read low 1.01 | S. cerevisiae deletion strains, locus YDR318W, strain mcm21, active compounds read low 1.01 | S. cerevisiae deletion strains, locus YDR388W, active compounds read low 1.01 | S. cerevisiae deletion strains, locus YDR502C, strain sam2, active compounds read low 1 | S. cerevisiae deletion strains, locus YEL061C, strain CIN8, active compounds read low 1.01 | S. cerevisiae deletion strains, locus YER110C, active compounds read low 1.01 | S. cerevisiae deletion strains, locus YER155C, strain BEM2, active compounds read low 0.999 | S. cerevisiae deletion strains, locus YER167W, strain BCK2, active compounds read low 1.01 | S. cerevisiae deletion strains, locus YGL078C, strain dbp3, active compounds read low 1.01 | S. cerevisiae deletion strains, locus YGL086W, strain mad1, active compounds read low 1 | S. cerevisiae deletion strains, locus YGL248W, strain PDE1, active compounds read low 1.01 | S. cerevisiae deletion strains, locus YGR078C, strain PAC10, active compounds read low 1.02 | S. cerevisiae deletion strains, locus YGR135W, strain pre9, active compounds read low 1.01 | S. cerevisiae deletion strains, locus YGR229C, strain SMI1, active compounds read low 1.02 | S. cerevisiae deletion strains, locus YGR252W, strain gcn5, active compounds read low 0.969 | S. cerevisiae deletion strains, locus YHR030C, strain SLT2, active compounds read low 1.01 and 0.958 | S. cerevisiae deletion strains, locus YHR079C, strain IRE1 (second series), active compounds read low 1.01 | S. cerevisiae deletion strains, locus YHR079C, strain IRE1, active compounds read low 0.989 | S. cerevisiae deletion strains, locus YHR094C, strain hxt1, active compounds read low 1.01 | S. cerevisiae deletion strains, locus YHR129C, strain ARP1, active compounds read low 1.01 | S. cerevisiae deletion strains, locus YHR200W, strain rpn10, active compounds read low 1.01 | S. cerevisiae deletion strains, locus YIL066C, strain RNR3, active compounds read low 1.03 | S. cerevisiae deletion strains, locus YIL073C, strain SPO22, active compounds read low 1.02 | S. cerevisiae deletion strains, locus YIL125W, strain kgd1, active compounds read low 1 | S. cerevisiae deletion strains, locus YIR030C, strain dcg1, active compounds read low 1.01 | S. cerevisiae deletion strains, locus YJL095W, strain BCK1, active compounds read low 1.02 and 0.962 | S. cerevisiae deletion strains, locus YJL134W, strain LCB3, active compounds read low 1.01 | S. cerevisiae deletion strains, locus YJL168C, strain set2, active compounds read low 1.01 | S. cerevisiae deletion strains, locus YJL187C, strain SWE1 (second series), active compounds read low 1.03 | S. cerevisiae deletion strains, locus YJR043C, strain POL32, active compounds read low 1.02 | S. cerevisiae deletion strains, locus YJR066W, strain TOR1, active compounds read low 0.936 | S. cerevisiae deletion strains, locus YJR075W, strain HOC1, active compounds read low 1.03 | S. cerevisiae deletion strains, locus YKL009W, strain mrt4, active compounds read low 1.02 | S. cerevisiae deletion strains, locus YKL068W, active compounds read low 1 | S. cerevisiae deletion strains, locus YKL085W, strain MDH1 (second series), active compounds read low 1.01 | S. cerevisiae deletion strains, locus YKL085W, strain MDH1, active compounds read low 1.01 | S. cerevisiae deletion strains, locus YKL190W, strain CNB1, active compounds read low 1.01 | S. cerevisiae deletion strains, locus YKR001C, strain vps1, active compounds read low 1.02 | S. cerevisiae deletion strains, locus YLR039C, strain RIC1, active compounds read low 0.991 | S. cerevisiae deletion strains, locus YLR058C, strain SHM2, active compounds read low 1.01 | S. cerevisiae deletion strains, locus YLR102C, strain apc9, active compounds read low 0.997 | S. cerevisiae deletion strains, locus YLR113W, strain HOG1, active compounds read low 1 | S. cerevisiae deletion strains, locus YLR262C, strain YPT6, active compounds read low 1.03 | S. cerevisiae deletion strains, locus YLR268W, strain sec22, active compounds read low 1.03 | S. cerevisiae deletion strains, locus YLR330W, strain CHS5, active compounds read low 1.02 | S. cerevisiae deletion strains, locus YLR342W, strain FKS1 (second series), active compounds read low 1.01 | S. cerevisiae deletion strains, locus YLR371W, strain rom2, active compounds read low 1.01 | S. cerevisiae deletion strains, locus YLR418C, strain cdc73, active compounds read low 1.02 | S. cerevisiae deletion strains, locus YML016C, strain PPZ1, active compounds read low 1.01 | S. cerevisiae deletion strains, locus YML032C, strain rad52, active compounds read low 1.03 | S. cerevisiae deletion strains, locus YML124C, strain tub3, active compounds read low 1 | S. cerevisiae deletion strains, locus YMR078C, strain ctf18, active compounds read low 1.01 | S. cerevisiae deletion strains, locus YMR223W, strain ubp8, active compounds read low 1 | S. cerevisiae deletion strains, locus YMR263W, strain SAP30, active compounds read low 1.02 | S. cerevisiae deletion strains, locus YMR307W, strain GAS1, active compounds read low 0.998 | S. cerevisiae deletion strains, locus YNL067W, strain RPL9B, active compounds read low 1.03 | S. cerevisiae deletion strains, locus YNL128W, strain TEP1, active compounds read low 1.02 | S. cerevisiae deletion strains, locus YNL153C, strain GIM3, active compounds read low 1.02 | S. cerevisiae deletion strains, locus YNL183C, strain NPR1, active compounds read low 0.949 | S. cerevisiae deletion strains, locus YNL233W, strain BNI4, active compounds read low 1.01 | S. cerevisiae deletion strains, locus YNL250W, strain rad50, active compounds read low 1 | S. cerevisiae deletion strains, locus YNL271C, strain bni1, active compounds read low 1.02 | S. cerevisiae deletion strains, locus YNL298W, strain CLA4, active compounds read low 1.02 | S. cerevisiae deletion strains, locus YNL307C, strain MCK1, active compounds read low 1.01 | S. cerevisiae deletion strains, locus YNL322C, strain KRE1, active compounds read low 1.01 | S. cerevisiae deletion strains, locus YNR052C, strain pop2, active compounds read low 1.01 | S. cerevisiae deletion strains, locus YOL006C, strain TOP1, active compounds read low 1.05 | S. cerevisiae deletion strains, locus YOL012C, strain htz1 1.07 | S. cerevisiae deletion strains, locus YOL147C, strain pex11, active compounds read low 1.01 | S. cerevisiae deletion strains, locus YOR061W, strain CKA2, active compounds read low 1.01 | S. cerevisiae deletion strains, locus YOR069W, strain VPS5, active compounds read low 1.01 | S. cerevisiae deletion strains, locus YOR136W, strain idh2, active compounds read low 1.01 | S. cerevisiae deletion strains, locus YOR144C, strain elg1, active compounds read low 0.998 | S. cerevisiae deletion strains, locus YOR184W, strain ser1, active compounds read low 1.02 | S. cerevisiae deletion strains, locus YOR231W, strain MKK1, active compounds read low 0.993 | S. cerevisiae deletion strains, locus YOR316C, strain cot1, active compounds read low 1.01 | S. cerevisiae deletion strains, locus YPL055C, strain LGE1, active compounds read low 1.06 | S. cerevisiae deletion strains, locus YPL241C, strain CIN2, active compounds read low 1.01 | S. cerevisiae deletion strains, locus YPL256C, strain CLN2, active compounds read low 0.989 | S. cerevisiae deletion strains, locus YPR119W, strain clb2, active compounds read low 1.01 | S. cerevisiae deletion strains, locus YPR141C, strain kar3, active compounds read low 1.01 | S. cerevisiae deletion strains, locus YPR163C, strain tif3, active compounds read low 1.02 | S. cerevisiae deletion strains, locus YPR167C, strain met16, active compounds read low 1.01 | S. cerevisiae deletion strains, strain wtn01, active compounds read low 1.04 | S. cerevisiae strains, strain wild type, active compounds read low 1.02
